# Measurements from PubChem BioAssay AID652154 (Broad Institute, 2013).
# Among all 360,000 compounds or so, about 4,200 (1.2%) were called active.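 Rule for the calls: active = mean replicate inhibition at least 60% with every replicate also reaching 60%; inconclusive = only one of the two criteria is met; inactive = mean below 60% and not all replicates reaching 60%.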 The sample as a whole holds a higher share of actives than the screen did.
# Experiment: inhibitors of PAX8-driven TPO luciferase reporter, primary screen, RMG-I cells, single concentration (AID 652154);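 note: luciferase light reporting Pax8 driven TPO promoter activity; plate controls were median of neutral control wells for no effect and mitoxantrone controls for full effect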
# Conditions: SteadyGlo, 24 h, at 12.6 µM, active compounds read high
row,SMILES,inhibition
1,Cc1cccc(NC(=O)c2ccc([N+](=O)[O-])o2)c1,86.2% (active)
2,COc1ccc(S(=O)(=O)N2CCCCN3[C@H](CO)[C@H](c4ccc(C5=CCCCC5)cc4)[C@@H]3C2)cc1,69.6% (active)
3,O=S(=O)(NCc1ccccn1)c1ccc(Br)s1,-3.1% (inactive)
4,CCNC(=O)[C@H]1[C@H](CO)[C@H]2Cn3c(ccc(-c4ccc(OC)cc4)c3=O)[C@H]2N1Cc1ccccc1,21.7% (inactive)
5,COc1ccccc1S(=O)(=O)N(C)C[C@H]1Oc2cc(C#CCC3CCCC3)ccc2S(=O)(=O)N([C@@H](C)CO)C[C@H]1C,77.3% (active)
6,CN(C)C=NC(=O)c1cccn1-c1ncc(C(F)(F)F)cc1Cl,5.77% (inactive)
7,C[C@H]1CN([C@@H](C)CO)C(=O)c2cccc(NS(=O)(=O)c3ccc(Cl)cc3)c2O[C@H]1CN(C)Cc1ccc2c(c1)OCO2,4.78% (inactive)
8,C[C@@H]1CN([C@@H](C)CO)C(=O)Cc2cc(NC(=O)Nc3ccc(F)cc3)ccc2O[C@@H]1CN(C)C,-0.58% (inactive)
9,CC(=O)N(C)C[C@@H]1Oc2cc(-c3cccnc3)ccc2S(=O)(=O)N([C@H](C)CO)C[C@H]1C,-6.51% (inactive)
10,COc1ccc(CNC(=O)COC(=O)C(CCSC)N2C(=O)c3ccccc3C2=O)cc1 (centres undefined),-2% (inactive)
11,C[C@@H]1CN([C@@H](C)CO)C(=O)c2cc(NC(=O)NC3CCCCC3)ccc2O[C@@H](C)CCCCO[C@H]1CN(C)Cc1ccccc1,-10.1% (inactive)
12,COc1ccc(C(=NN)c2ccc(OC)cc2)cc1,-68% (inactive)
13,O=C(Nc1ccc(F)cc1)N1CCCCN2[C@H](CO)[C@H](c3ccc(C#Cc4ccccc4)cc3)[C@H]2C1,38% (inactive)
14,O=C(c1ccccc1)N1CCN(c2cc(-c3ccccc3)nc3cc(-c4cccc(Cl)c4)nn23)CC1,40.2% (inactive)
15,Clc1ccc2nc(-c3ccccc3)nc(C(Cl)Cl)c2c1,32.4% (inactive)
16,COc1ccc(S(=O)(=O)Nc2ccc3c(c2)C(=O)N([C@@H](C)CO)C[C@@H](C)[C@H](CN(C)Cc2ccc(C(F)(F)F)cc2)OCCCC[C@@H](C)O3)cc1,27.5% (inactive)
17,Cc1ccc(NC(=O)Cn2nnc(C(=O)NCc3ccco3)c2N)c(C)c1,8.75% (inactive)
18,Cc1ccc(-c2ccc3c(c2)O[C@H](CN(C)C(=O)CC2CC2)[C@@H](C)CN([C@H](C)CO)S3(=O)=O)cc1,11.8% (inactive)
19,O=C(N[C@@H]1CC[C@@H](CCNS(=O)(=O)c2ccccc2Cl)O[C@@H]1CO)c1ccccc1,-1.25% (inactive)
20,Cc1ccc(C)c(S(=O)(=O)N2CCN(CC(=O)Nc3ccc([N+](=O)[O-])cc3)CC2)c1,6.46% (inactive)
